The results in this text go back to PubChem BioAssay (EPA / NIEHS).

As a reminder, the AC50 is the concentration at which the activity in the assay is half-maximal.

Results filed as inconclusive are left out. Calls of active or inactive are those of the source. The calls were made as follows, unless noted: active = hit-call score of the fitted dose curve at least 0.9, where 1 is the maximum; inconclusive = response in the unintended direction; inactive = score below 0.9.

The target in assay [1] is mouse Estrogen Receptor alpha (Era), Esr1 (gene 13982) (UniProt P19785). Put plainly: NVS_NR_mERa: NovaScreen (NVS) Nuclear Receptor Binding Assay for mouse Estrogen Receptor alpha (Era) (AID 2283378).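 Also: hit means loss of bound radioligand signal relative to DMSO.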 In short, it runs like this: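 Cell-free radioligand binding with extracted mouse Era protein; competitive displacement of radiolabelled ligand, read by filter-based scintillation counting 18 hours after dosing. Loss of signal versus DMSO baseline taken as binding; single screening concentration 25 uM, actives followed in concentration series.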
Sequence of mouse Estrogen Receptor alpha (Era), Esr1 (gene 13982) (P19785 whole entry, looked up): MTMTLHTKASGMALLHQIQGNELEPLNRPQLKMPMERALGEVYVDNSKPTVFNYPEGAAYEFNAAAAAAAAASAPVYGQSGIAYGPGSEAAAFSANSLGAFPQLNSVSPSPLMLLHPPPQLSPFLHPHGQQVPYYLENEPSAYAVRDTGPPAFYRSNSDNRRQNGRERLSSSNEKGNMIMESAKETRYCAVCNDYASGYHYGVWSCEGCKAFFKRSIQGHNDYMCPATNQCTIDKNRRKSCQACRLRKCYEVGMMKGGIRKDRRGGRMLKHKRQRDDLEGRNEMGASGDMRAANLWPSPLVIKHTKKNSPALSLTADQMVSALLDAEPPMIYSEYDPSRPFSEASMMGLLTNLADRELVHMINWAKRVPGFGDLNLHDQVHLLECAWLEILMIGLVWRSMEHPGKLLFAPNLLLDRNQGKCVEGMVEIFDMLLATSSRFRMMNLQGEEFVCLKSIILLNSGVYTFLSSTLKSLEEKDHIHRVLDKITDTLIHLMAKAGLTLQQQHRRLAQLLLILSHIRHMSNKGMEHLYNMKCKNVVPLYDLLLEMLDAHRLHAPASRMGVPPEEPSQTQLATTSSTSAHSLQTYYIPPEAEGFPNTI

In assay [2] the target is Estrogen receptor (Homo sapiens) (UniProt P03372). Briefly: OT_ERa_GFPERaERE_0480: Odyssey Thera (OT) 8-hour HeLa Transcription Induction Assay for Estrogen Receptor (AID 2283381; active = hit-call score of the fitted dose curve at least 0.9, where 1 is the maximum; inactive = score below 0.9). In short, it runs like this: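 An 8 h HeLa transcription-induction format with a GFP reporter under ERE control, read by fluorescence microscopy; single endpoint fitted positively with DMSO as baseline.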
Sequence of Estrogen receptor (Homo sapiens) (P03372 whole entry, looked up): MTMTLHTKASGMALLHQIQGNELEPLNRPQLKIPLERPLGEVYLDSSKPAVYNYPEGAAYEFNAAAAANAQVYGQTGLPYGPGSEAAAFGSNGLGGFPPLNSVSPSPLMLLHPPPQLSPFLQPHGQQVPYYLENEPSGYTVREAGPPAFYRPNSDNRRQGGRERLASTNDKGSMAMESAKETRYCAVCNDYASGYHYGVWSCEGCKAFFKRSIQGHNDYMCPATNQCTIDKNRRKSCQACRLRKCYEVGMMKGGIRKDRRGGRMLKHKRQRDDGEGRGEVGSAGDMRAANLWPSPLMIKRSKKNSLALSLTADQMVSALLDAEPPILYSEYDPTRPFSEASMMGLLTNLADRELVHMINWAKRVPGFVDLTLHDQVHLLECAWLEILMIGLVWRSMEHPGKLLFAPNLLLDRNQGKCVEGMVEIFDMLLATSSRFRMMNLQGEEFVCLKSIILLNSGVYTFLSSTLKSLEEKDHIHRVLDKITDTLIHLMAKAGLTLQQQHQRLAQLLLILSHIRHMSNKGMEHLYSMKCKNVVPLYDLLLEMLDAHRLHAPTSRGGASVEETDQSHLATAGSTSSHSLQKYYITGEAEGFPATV

The target is the same in assay [3]. Briefly: OT_ERa_GFPERaERE_0120: Odyssey Thera (OT) 2-hour HeLa Transcription Induction Assay for Estrogen Receptor (AID 2283382). A digest of the protocol:
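Two-hour compound treatment of HeLa cells preceded microscopy imaging of an inducible fluorescent reporter. Image-based quantification gave one endpoint, analysed for signal increase relative to DMSO controls.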

The target of assay [4] is Bile acid receptor (Homo sapiens) (UniProt Q96RI1). Briefly: OT_FXR_FXRSRC1_0480: Odyssey Thera (OT) 8-hour HEK293T Protein-Complementation Assay for Farnesoid X receptor/SRC-1 Co-activator (AID 2283383). In short, it runs like this: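 Readings were taken 8 h after dosing HEK293T cells in a split-reporter complementation format pairing FXR with SRC-1. Increased fluorescence relative to DMSO-treated wells defined activity.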
Sequence of Bile acid receptor (Homo sapiens) (Q96RI1 whole entry, looked up): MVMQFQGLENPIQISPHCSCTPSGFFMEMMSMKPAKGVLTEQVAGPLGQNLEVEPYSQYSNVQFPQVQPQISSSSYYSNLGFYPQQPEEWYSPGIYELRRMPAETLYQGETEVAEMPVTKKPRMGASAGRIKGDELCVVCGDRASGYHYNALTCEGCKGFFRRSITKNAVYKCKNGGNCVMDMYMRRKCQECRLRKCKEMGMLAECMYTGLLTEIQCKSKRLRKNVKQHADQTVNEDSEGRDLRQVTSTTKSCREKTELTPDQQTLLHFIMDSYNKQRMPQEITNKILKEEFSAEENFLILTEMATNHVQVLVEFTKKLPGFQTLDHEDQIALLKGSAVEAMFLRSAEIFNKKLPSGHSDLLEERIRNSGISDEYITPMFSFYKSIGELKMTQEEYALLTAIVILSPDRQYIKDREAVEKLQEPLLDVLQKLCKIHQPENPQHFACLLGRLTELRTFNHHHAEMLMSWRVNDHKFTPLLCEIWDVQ

For assay [5] the target is unchanged. Put plainly: OT_FXR_FXRSRC1_1440: Odyssey Thera (OT) 24-hour HEK293T Protein-Complementation Assay for Farnesoid X receptor/SRC-1 Co-activator (AID 2283384). A digest of the protocol:
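Single endpoint, analysed for increased fluorescence against DMSO controls. HEK293T cells carrying FXR and SRC-1 linked to complementary reporter halves were exposed to chemicals for 24 h before reading.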

In assay [6] the target is Retinoic acid receptor RXR-alpha (Homo sapiens) (UniProt P19793). Put plainly: OT_NURR1_NURR1RXRa_0480: Odyssey Thera (OT) 8-hour HEK293T Protein Complementation Assay for Nurr1/retinoid X receptor (RXR) (AID 2283385). A digest of the protocol:
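Gain in fluorescent complementation signal over DMSO, measured 8 hours after chemical dosing of human kidney HEK293T cells, indicated enhanced Nurr1–RXRα association.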

Assay [7] deals with Peroxisome proliferator-activated receptor gamma (Homo sapiens) (UniProt P37231). Put plainly: OT_PPARg_PPARgSRC1_0480: Odyssey Thera (OT) 8-hour Protein-Complementation Assay for Peroxisome Proliferator-activated Receptor Gamma / SRC-1 Co-activator (AID 2283387). In short, it runs like this: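 Split-YFP (IFP1/IFP2) PPARg/SRC-1 reporter, HEK293T, 37 °C, 5% CO2; 8 h compound; formaldehyde fix + Draq5; high-content imaging, N/C ratio, ≥350 cells/image, positive direction vs DMSO.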
Sequence of Peroxisome proliferator-activated receptor gamma (Homo sapiens) (P37231 whole entry, looked up): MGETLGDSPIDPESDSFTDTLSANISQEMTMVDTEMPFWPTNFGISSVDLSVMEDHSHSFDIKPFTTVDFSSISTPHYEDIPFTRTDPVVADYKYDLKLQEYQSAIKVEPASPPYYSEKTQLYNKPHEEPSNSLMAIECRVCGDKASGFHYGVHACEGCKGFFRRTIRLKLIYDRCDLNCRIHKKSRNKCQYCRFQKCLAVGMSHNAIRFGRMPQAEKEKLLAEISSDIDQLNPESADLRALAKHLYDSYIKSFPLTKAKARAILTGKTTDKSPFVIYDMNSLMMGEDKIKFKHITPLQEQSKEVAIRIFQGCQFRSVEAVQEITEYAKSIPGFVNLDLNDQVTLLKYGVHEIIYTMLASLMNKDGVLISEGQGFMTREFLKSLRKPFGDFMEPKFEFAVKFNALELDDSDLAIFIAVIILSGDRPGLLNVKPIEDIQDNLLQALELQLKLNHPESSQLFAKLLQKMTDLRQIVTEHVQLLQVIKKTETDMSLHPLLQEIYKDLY

For assay [8] the target is unchanged. Briefly: OT_PPARg_PPARgSRC1_1440: Odyssey Thera (OT) 24-hour Protein-Complementation Assay for Peroxisome Proliferator-activated Receptor Gamma/ SRC-1 Co-activator (AID 2283388). In short, it runs like this:
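HEK293T cells transiently transfected with PPARg and SRC-1 fused via (Gly4Ser)2 linker to split Venus YFP fragments (IFP1/IFP2) were dosed 24 h; fixed, Draq5-stained, imaged at 488/635 nm; nuclear/cytoplasmic fluorescence ratio scored versus DMSO baseline, gain-of-signal.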

Assay [9] has as its target Agonist Androgen Response Element (ARE), AR (gene 367) (UniProt P10275). Put plainly: OT_AR_ARELUC_AG_1440: Odyssey Thera (OT) 24-hour CHO-K1 Luciferase Assay for Agonist Androgen Response Element (ARE) (AID 2283379). In short, it runs like this: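 Readout: luciferase bioluminescence from CHO-K1 ARE-luc cells, measured 24 h post-dosing; agonism = increased mean luminescence vs DMSO controls, fitted in positive direction.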

The target in assay [10] is Estrogen receptor beta (Homo sapiens) (UniProt Q92731). Put plainly: OT_ER_ERbERb_1440: Odyssey Thera (OT) 24-hour HEK293T Protein-Complementation Assay for Estrogen Receptor-beta/-beta Homodimer (AID 2283380).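 Also: fluorescence gain from ER beta LBD homodimer complementation read by laser scanning cytometry; scored as signal increase over DMSO baseline for both agonists and antagonists.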 In short, it runs like this:
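Fluorescence increase, nuclear for agonists or whole-cell for antagonists, relative to DMSO vehicle, quantified by laser scanning cytometer after fixation and Draq5 staining. Readout from 24 h treatment of HEK293T cells carrying complementation-paired ER beta LBD (aa 310-547).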

The target of assay [11] is human Norepinephrine Transporter (NET), SLC6A2 (gene 6530) (UniProt P23975). Briefly: NVS_TR_hNET: NovaScreen (NVS) Transporter Assay for human Norepinephrine Transporter (NET) (AID 2283377).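 Also: cell-free membrane protein extracted from CHO cells expressing human NET.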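 As to AC50: displacement of radioligand from human NET seen as loss of scintillation signal.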 A digest of the protocol: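 Single-concentration duplicate screen at 25 uM, then concentration-response for actives; displacement of specific radioligand from human NET in CHO membrane extracts, filter-based scintillation detection at 1 h relative to DMSO.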
Sequence of human Norepinephrine Transporter (NET), SLC6A2 (gene 6530) (P23975 whole entry, looked up): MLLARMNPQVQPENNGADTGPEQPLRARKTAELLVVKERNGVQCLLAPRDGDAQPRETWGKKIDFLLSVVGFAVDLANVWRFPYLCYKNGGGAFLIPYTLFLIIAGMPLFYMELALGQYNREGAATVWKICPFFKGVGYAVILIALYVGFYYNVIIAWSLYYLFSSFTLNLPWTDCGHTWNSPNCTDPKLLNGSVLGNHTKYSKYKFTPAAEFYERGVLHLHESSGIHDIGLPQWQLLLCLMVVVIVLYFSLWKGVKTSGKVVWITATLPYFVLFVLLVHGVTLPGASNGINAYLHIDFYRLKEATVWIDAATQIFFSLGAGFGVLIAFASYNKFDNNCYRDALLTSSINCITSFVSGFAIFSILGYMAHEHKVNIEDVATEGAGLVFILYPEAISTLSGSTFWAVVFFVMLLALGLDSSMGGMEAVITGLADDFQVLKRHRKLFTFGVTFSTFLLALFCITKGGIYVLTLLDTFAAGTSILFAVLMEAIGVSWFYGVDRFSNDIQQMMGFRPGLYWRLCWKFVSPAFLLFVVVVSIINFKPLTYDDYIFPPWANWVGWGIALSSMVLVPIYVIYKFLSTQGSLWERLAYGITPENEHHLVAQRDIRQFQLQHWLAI

Assay [12] deals with Retinoic acid receptor RXR-alpha (Homo sapiens) (UniProt P19793). Briefly: OT_NURR1_NURR1RXRa_1440: Odyssey Thera (OT) 24-hour HEK293T Protein Complementation Assay for Nurr1/retinoid X receptor (RXR) (AID 2283386). A digest of the protocol: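 Cell-based binding reporter: HEK293T cells, 24 h exposure, fluorescence-detected fragment complementation, DMSO as baseline.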
Sequence of Retinoic acid receptor RXR-alpha (Homo sapiens) (P19793 whole entry, looked up, the tested form may be a part): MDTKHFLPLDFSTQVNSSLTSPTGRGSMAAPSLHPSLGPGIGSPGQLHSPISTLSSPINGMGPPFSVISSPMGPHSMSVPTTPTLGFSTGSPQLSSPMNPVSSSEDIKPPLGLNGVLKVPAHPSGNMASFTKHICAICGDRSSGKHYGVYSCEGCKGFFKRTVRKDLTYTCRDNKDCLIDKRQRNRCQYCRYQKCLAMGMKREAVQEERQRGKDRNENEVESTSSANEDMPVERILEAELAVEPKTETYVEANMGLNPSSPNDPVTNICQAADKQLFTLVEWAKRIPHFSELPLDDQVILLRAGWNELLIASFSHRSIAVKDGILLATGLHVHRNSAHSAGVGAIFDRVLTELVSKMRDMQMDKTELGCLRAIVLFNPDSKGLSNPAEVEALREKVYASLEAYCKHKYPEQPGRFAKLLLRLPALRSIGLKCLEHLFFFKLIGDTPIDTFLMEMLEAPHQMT
Assay [13] is described as follows: CEETOX_H295R_11DCORT: CeeTox H295R High-throughput Steroidogenesis Assay for 11-Deoxycortisol (11DCORT) (AID 2283432; active = hit-call score of the fitted dose curve at least 0.9, where 1 is the maximum; inactive = score below 0.9;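 also: 11-deoxycortisol secreted into the medium measured by LC-MS/MS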). The settings on record: actives raise or lower the signal. A digest of the protocol:
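Steroidogenesis in human H295R cells: 48 h chemical exposure after forskolin priming, 11-deoxycortisol measured by LC-MS/MS.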

The nature of assay [14]: CEETOX_H295R_OHPREG: CeeTox H295R High-throughput Steroidogenesis Assay for OH-Pregnenolone (OHPREG) (AID 2283434; active = hit-call score of the fitted dose curve at least 0.9, where 1 is the maximum; inactive = score below 0.9). The settings on record: actives raise or lower the signal. In short, it runs like this:
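Secreted 17alpha-hydroxypregnenolone measured by HPLC-MS/MS after liquid-liquid extraction. Human adrenal H295R cells received 48 h forskolin (10 uM) stimulation before 48 h chemical exposure at 0.1% final DMSO; MTT viability in same wells; bidirectional fit against DMSO.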

A short description of assay [15]: CEETOX_H295R_OHPROG: CeeTox H295R High-throughput Steroidogenesis Assay for OH-Progesterone (OHPROG) (AID 2283435; active = hit-call score of the fitted dose curve at least 0.9, where 1 is the maximum; inactive = score below 0.9;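 also: 17alpha-hydroxyprogesterone secreted into medium measured by HPLC-MS/MS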). The settings on record: actives raise or lower the signal. A digest of the protocol: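 Human adrenocortical H295R cells, passage 10 or lower, were treated with chemical for 48 h after forskolin priming, and hormone output in the medium was quantified by LC-MS/MS.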

A short description of assay [16]: CEETOX_H295R_CORTIC: CeeTox H295R High-throughput Steroidogenesis Assay for Corticosterone (CORTIC) (AID 2283437; active = hit-call score of the fitted dose curve at least 0.9, where 1 is the maximum; inactive = score below 0.9). The note with it: actives raise or lower the signal. In short, it runs like this:
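Medium corticosterone was quantified by tandem mass spectrometry following 48 hours of chemical exposure (0.1% DMSO) in human H295R cells previously stimulated 48 hours with 10 uM forskolin. Viability checked by MTT; chemicals diluted and retested when viability fell below 70%.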

A short description of assay [17]: CEETOX_H295R_ESTRADIOL: CeeTox H295R High-throughput Steroidogenesis Assay for Estradiol (AID 2283440; active = hit-call score of the fitted dose curve at least 0.9, where 1 is the maximum; inactive = score below 0.9;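 also: estradiol secreted into medium quantified by LC-MS/MS after dansyl derivatisation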). The settings on record: actives raise or lower the signal. A digest of the protocol: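 H295R adrenocortical cells were prestimulated with 10 uM forskolin for 48 h, then exposed to test chemical in 0.1% DMSO for 48 h. Medium estradiol was extracted with MTBE, dansyl-derivatized and quantified by HPLC-MS/MS; bidirectional fit versus DMSO.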

Assay [18] in a line: CEETOX_H295R_ESTRONE: CeeTox H295R High-throughput Steroidogenesis Assay for Estrone (AID 2283441; active = hit-call score of the fitted dose curve at least 0.9, where 1 is the maximum; inactive = score below 0.9;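 also: estrone secreted into medium measured by LC-MS/MS after dansyl derivatization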). The settings on record: actives raise or lower the signal. In short, it runs like this:
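Forskolin-stimulated H295R cells are treated 48 h with chemical, and estrone in the medium is measured by LC-MS/MS. Activity is fitted in both directions relative to DMSO controls, with chemicals diluted until MTT viability reaches at least 70%.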

The nature of assay [19]: CEETOX_H295R_PROG: CeeTox H295R High-throughput Steroidogenesis Assay for Progesterone (PROG) (AID 2283442; active = hit-call score of the fitted dose curve at least 0.9, where 1 is the maximum; inactive = score below 0.9;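 also: human H295R adrenal cells primed with 10 µM forskolin before dosing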). The note with it: actives raise or lower the signal. In short, it runs like this:
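H295R human adrenal cells were prestimulated with 10 uM forskolin for 48 h, then exposed to test chemical (0.1% DMSO final) for 48 h. Medium progesterone was MTBE-extracted and quantified by HPLC-MS/MS, with bidirectional fitting against DMSO.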

Sequence of Estrogen receptor beta (Homo sapiens) (Q92731 whole entry, looked up, the tested form may be a part): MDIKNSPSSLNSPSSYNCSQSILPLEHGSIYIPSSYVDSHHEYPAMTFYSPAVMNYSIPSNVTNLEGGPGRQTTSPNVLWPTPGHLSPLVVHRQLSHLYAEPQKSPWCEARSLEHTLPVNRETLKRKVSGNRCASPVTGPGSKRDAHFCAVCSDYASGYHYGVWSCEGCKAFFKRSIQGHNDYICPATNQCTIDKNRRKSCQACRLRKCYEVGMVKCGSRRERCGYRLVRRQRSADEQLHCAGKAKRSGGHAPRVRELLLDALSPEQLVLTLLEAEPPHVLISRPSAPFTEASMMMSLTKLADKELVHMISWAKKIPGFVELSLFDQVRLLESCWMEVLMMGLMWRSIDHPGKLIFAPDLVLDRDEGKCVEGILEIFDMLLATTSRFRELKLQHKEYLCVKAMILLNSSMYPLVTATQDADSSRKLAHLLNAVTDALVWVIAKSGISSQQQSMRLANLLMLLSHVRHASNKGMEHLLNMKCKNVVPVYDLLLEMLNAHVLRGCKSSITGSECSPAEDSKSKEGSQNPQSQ
Sequence of Agonist Androgen Response Element (ARE), AR (gene 367) (P10275 whole entry, looked up): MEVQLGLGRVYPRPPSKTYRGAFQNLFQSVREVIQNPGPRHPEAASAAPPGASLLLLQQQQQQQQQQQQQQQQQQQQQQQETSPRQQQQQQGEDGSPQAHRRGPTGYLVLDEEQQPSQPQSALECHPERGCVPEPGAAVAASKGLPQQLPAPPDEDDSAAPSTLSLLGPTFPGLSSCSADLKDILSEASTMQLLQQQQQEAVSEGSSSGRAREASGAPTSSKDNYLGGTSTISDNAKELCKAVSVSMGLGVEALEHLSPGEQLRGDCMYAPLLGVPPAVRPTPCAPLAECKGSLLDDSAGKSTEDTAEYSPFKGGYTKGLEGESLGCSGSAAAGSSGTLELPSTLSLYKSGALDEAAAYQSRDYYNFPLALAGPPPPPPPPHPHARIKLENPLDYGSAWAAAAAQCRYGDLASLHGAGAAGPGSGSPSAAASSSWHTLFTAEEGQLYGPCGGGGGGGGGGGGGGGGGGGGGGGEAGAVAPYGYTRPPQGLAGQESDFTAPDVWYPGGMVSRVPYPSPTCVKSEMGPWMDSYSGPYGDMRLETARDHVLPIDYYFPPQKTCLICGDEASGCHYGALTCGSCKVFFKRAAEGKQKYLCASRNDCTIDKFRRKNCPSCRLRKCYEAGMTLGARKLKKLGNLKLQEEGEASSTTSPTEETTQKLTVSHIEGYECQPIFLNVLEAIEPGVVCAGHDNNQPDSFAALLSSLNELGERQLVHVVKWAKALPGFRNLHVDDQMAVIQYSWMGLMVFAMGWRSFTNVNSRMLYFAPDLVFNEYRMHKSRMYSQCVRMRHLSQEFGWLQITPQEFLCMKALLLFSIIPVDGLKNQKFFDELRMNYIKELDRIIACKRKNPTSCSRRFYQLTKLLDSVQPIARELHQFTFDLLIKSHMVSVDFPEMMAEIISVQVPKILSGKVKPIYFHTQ

As to `CCCCC/C=C\C/C=C\CCCCCCCC(=O)O`, the half-maximal activity concentration (AC50) in assay [1] was 35.8 µM (active); in [7], 12.7 µM (active). Besides, the result in assay [2], in assay [3], in assay [4], in assay [5], in assay [6] and in assay [8] was inactive.

As for `COC(OC)(C(=O)c1ccccc1)c1ccccc1`, the half-maximal activity concentration (AC50) in assay [1] was 6.88 µM (active).

Take `N#Cc1ccc(C(c2ccc(C#N)cc2)n2cncn2)cc1`: the call in assay [9], in assay [10], in assay [2], in assay [3], in [4] and in assay [5] was inactive. Besides, the compound was classed as inactive in assay [6], in assay [7] and in [8].

For `Cc1cc(C)n(CO)n1`, the call in [11], in assay [2], in assay [3], in assay [4], in assay [5] and in [7] was inactive. The outcome in assay [8] was inactive.

`c1ccc(-c2nc3ccccc3[nH]2)cc1`: the AC50 in assay [11] is 12 µM (active).

`[Cl][Eu]([Cl])[Cl]`: the AC50 in assay [11] was 45.2 µM (active).

As to `CCCCCCCCCCCCc1ccc(O)cc1`, the compound was classed as inactive in assay [1] and in assay [8]. For the same compound, the values for the half-maximal activity concentration (AC50) in [10], in assay [2] and in [3] were 0.981 µM (active), 0.444 µM (active) and 0.612 µM (active), respectively.

For the compound `CC(C=O)c1ccccc1` (stereo not drawn), the result in [11] was inactive.

On to `N#Cc1ccc(C2CCCc3cncn32)cc1` (stereo not drawn), for which the compound was called inactive in assay [1], in assay [7] and in assay [8]. Further, the AC50 was 18.2 µM (active) in assay [2] and 15.8 µM (active) in [3].

Consider `C[Si](C)(C)N[Si](C)(C)C`, for which the compound was called inactive in [1], in assay [10], in [2], in [3], in [7] and in assay [8].

On to `O=c1c(O)c(-c2ccc(O)cc2O)oc2cc(O)cc(O)c12`, for which the call in assay [1], in [2], in assay [3], in [6], in assay [12] and in [7] was inactive. Moreover, in assay [8], the call was inactive.

Consider `O=C(OCc1ccccc1)c1ccc(O)cc1`, for which the half-maximal activity concentration (AC50) was 1.08 µM (active) in assay [1]; 5.67 µM (active) in assay [10]; 50 µM (active) in [4]; 50 µM (active) in [5]; 36.8 µM (active) in assay [13]; 30.5 µM (active) in assay [14]. For the same compound, the AC50 in [15] is 13.5 µM (active); in assay [17], 50 µM (active); in assay [18], 37.5 µM (active); in [19], 24.6 µM (active). Moreover, the compound was called inactive in assay [2], in assay [3], in assay [6], in [7], in [8] and in [16].

For the compound `Oc1ccc(/C=C/c2cc(O)cc(O)c2)cc1`, the concentration at half-maximal activity (AC50) in assay [11] is 3.12 µM (active).

On to `Oc1ccc(-c2ccccc2)c(Cl)c1`, for which the call in assay [1], in assay [9], in assay [3], in assay [6], in assay [7] and in assay [8] was inactive. In addition, the results for the concentration at half-maximal activity (AC50) in assay [10], in assay [2] and in assay [12] were 18.1 µM (active), 91 µM (active) and 69.5 µM (active), respectively.

Take `Cc1ccc(C)c(OCCCC(C)(C)C(=O)O)c1`: the outcome in assay [9], in [10], in assay [2], in [3], in assay [4] and in [5] was inactive.
